From PubChem BioAssay (EPA / NIEHS) come the findings set out here.

Read-out in assay [1]: sulfotransferase 2A1 (SULT2A1), SULT2A1 (gene 6822)
Nature of the assay: LTEA_HepaRG_SULT2A1: Life Technologies and Expression Analysis (LTEA) Assay for sulfotransferase 2A1 (SULT2A1) using HepaRG (AID 2283531; active = hit-call score of the fitted dose curve at least 0.9, where 1 is the maximum; inactive = score below 0.9). The settings on record: mRNA level, 48 h; actives raise or lower the signal. The method in brief:
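Gene-expression endpoint in a human liver cell line: SULT2A1 mRNA change after 48 h chemical treatment, curves fitted in both directions relative to 0.5% DMSO vehicle. Concentrations spanned eight half-log steps from 100 uM.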

Read-out in assay [2]: Transforming Growth Factor (TGFA), TGFA (gene 7039)
The experiment in a line: LTEA_HepaRG_TGFA: Life Technologies and Expression Analysis (LTEA) Assay for Transforming Growth Factor (TGFA) using HepaRG (AID 2283532; active = hit-call score of the fitted dose curve at least 0.9, where 1 is the maximum; inactive = score below 0.9). Particulars: mRNA level, 48 h; actives raise or lower the signal. The method in brief: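 Differentiated human HepaRG cells, plated 48 h then switched to serum-free induction medium, were exposed in duplicate for 48 h to 8-point half-log series from 100 uM in 0.5% DMSO. TGFA mRNA measured by qRT-PCR, normalized to ACTB/GAPDH/POLR2A, bidirectional fit versus DMSO.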

Read-out in assay [3]: Transforming Growth Factor (TGFB1), TGFB1 (gene 7040)
The experiment in a line: LTEA_HepaRG_TGFB1: Life Technologies and Expression Analysis (LTEA) Assay for Transforming Growth Factor (TGFB1) Transporter using HepaRG (AID 2283533; active = hit-call score of the fitted dose curve at least 0.9, where 1 is the maximum; inactive = score below 0.9). The settings on record: mRNA level, 48 h; actives raise or lower the signal. Summed up: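 Eight-point concentration-response (max 100 uM, half-log) in HepaRG under serum-free induction conditions, 48 h. TGFB1 mRNA by qRT-PCR, housekeeping-normalized.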

Read-out in assay [4]: Tumor necrosis factor receptor 1 (TNFRSF1A), TNFRSF1A (gene 7132)
Nature of the assay: LTEA_HepaRG_TNFRSF1A: Life Technologies and Expression Analysis (LTEA) Assay for Tumor necrosis factor receptor 1 (TNFRSF1A) using HepaRG (AID 2283535; active = hit-call score of the fitted dose curve at least 0.9, where 1 is the maximum; inactive = score below 0.9). The settings on record: mRNA level, 48 h; actives raise or lower the signal. Summed up:
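Assay uses 48 h chemical treatment of differentiated HepaRG monolayers, tested in duplicate at eight concentrations from 100 uM downward in 0.5% DMSO. mRNA is normalized to ACTB, GAPDH and POLR2A, with induction or suppression fitted relative to vehicle.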

Read-out in assay [5]: Thyroid Hormone Responsive (THRSP), THRSP (gene 7069)
The experiment in a line: LTEA_HepaRG_THRSP: Life Technologies and Expression Analysis (LTEA) Assay for Thyroid Hormone Responsive (THRSP) using HepaRG (AID 2283536; active = hit-call score of the fitted dose curve at least 0.9, where 1 is the maximum; inactive = score below 0.9). Particulars: mRNA level, 48 h; actives raise or lower the signal. Summed up: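 Differentiated human HepaRG cells were exposed in duplicate for 48 h in serum-free induction medium to eight concentrations (top 100 uM, half-log steps, 0.5% DMSO). Expression was quantified by TaqMan qRT-PCR, normalized to ACTB, GAPDH and POLR2A, with bidirectional fitting against DMSO.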

Read-out in assay [6]: Cellular tumor antigen p53 (Homo sapiens) (UniProt P04637)
Nature of the assay: LTEA_HepaRG_TP53: Life Technologies and Expression Analysis (LTEA) Assay for Tumor Protein P53 (TP53) using HepaRG (AID 2283537; active = hit-call score of the fitted dose curve at least 0.9, where 1 is the maximum; inactive = score below 0.9). The settings on record: mRNA level, 48 h; actives raise or lower the signal. The method in brief: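 Differentiated HepaRG cells in serum-free induction medium exposed 48 h in duplicate to 8 half-log concentrations, top 100 uM, 0.5% DMSO. TP53 mRNA by TaqMan qRT-PCR (Fluidigm), normalized to ACTB, GAPDH, POLR2A; fitted bidirectionally versus DMSO.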

Read-out in assay [7]: UDP glucuronosyltransferase (UGT1A1), UGT1A1 (gene 54658)
Nature of the assay: LTEA_HepaRG_UGT1A1: Life Technologies and Expression Analysis (LTEA) Assay for UDP glucuronosyltransferase (UGT1A1) using HepaRG (AID 2283538; active = hit-call score of the fitted dose curve at least 0.9, where 1 is the maximum; inactive = score below 0.9). The settings on record: mRNA level, 48 h; actives raise or lower the signal. The method in brief: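 Readout is UGT1A1 transcript level by qRT-PCR, normalized to three housekeeping genes, after 48 h chemical treatment of HepaRG cells. Concentrations ran from 100 uM down in half-log steps with 0.5% DMSO, and gain or loss relative to DMSO was fitted.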

Read-out in assay [8]: UDP glucuronosyltransferase (UGT1A6), UGT1A6 (gene 54578)
The experiment in a line: LTEA_HepaRG_UGT1A6: Life Technologies and Expression Analysis (LTEA) Assay for UDP glucuronosyltransferase (UGT1A6) using HepaRG (AID 2283539; active = hit-call score of the fitted dose curve at least 0.9, where 1 is the maximum; inactive = score below 0.9). The settings on record: mRNA level, 48 h; actives raise or lower the signal. Summed up: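 Measures mRNA change in HepaRG hepatic cells exposed 48 h to chemicals (eight-point, maximum 100 uM, 0.5% DMSO vehicle) in serum-free induction medium. Expression normalized to endogenous controls; DMSO served as negative control and baseline.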

Read-out in assay [9]: X-box binding protein 1 (XBP1), XBP1 (gene 7494)
Nature of the assay: LTEA_HepaRG_XBP1: Life Technologies and Expression Analysis (LTEA) Assay for X-box binding protein 1 (XBP1) using HepaRG (AID 2283540; active = hit-call score of the fitted dose curve at least 0.9, where 1 is the maximum; inactive = score below 0.9). Particulars: mRNA level, 48 h; actives raise or lower the signal. The method in brief:
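Eight concentrations (half-log, highest 100 uM, 0.5% DMSO) tested in duplicate on HepaRG cells over 48 h in serum-free induction medium; qRT-PCR of XBP1 normalised to ACTB, GAPDH, POLR2A.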

Assay [10] in a line: LTEA_HepaRG_LDH_cytotoxicity: Cytotoxicity Assessment in the Life Technologies and Expression Analysis (LTEA) Assay (AID 2283563).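 For AC50: LDH activity released into spent culture medium as a marker of cell death.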 Summed up:
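Spent-medium LDH after 48 h chemical exposure of HepaRG cells in serum-free induction medium; eight concentrations, half-log dilutions from 100 uM, duplicate wells, fitted upward relative to 0.5% DMSO.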

Assay [11] in a line: ATG_XTT_Cytotoxicity: Cytotoxicity Assessment in the Attagene TRANS-FACTORIAL HepG2 Assay (AID 2283584). Summed up: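 24 h chemical exposure of reporter-transfected HepG2; XTT signal loss vs DMSO indicates cytotoxicity.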
Assay [12] deals with Cellular tumor antigen p53 (Homo sapiens) (UniProt P04637). Nature of the assay: TOX21_p53_BLA_p2_ratio: Tox21 HCT-116 p53 Agonism Beta-lactamase Assay, Ratio, Phase 2 (AID 2283592). The method in brief:
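Human colon HCT116 cells with an inducible p53 beta-lactamase reporter are exposed to test chemicals for 16 h at 37C. Reporter induction is read as the 460/530 nm emission ratio after CCF4-AM loading, normalized to DMSO.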

Assay [13] can be described thus: TOX21_p53_BLA_p3_viability: Viability Assessment in the Tox21 HCT-116 p53 Agonism Beta-lactamase Assay, Phase 3 (AID 2283593).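 Note: cells exposed to compound for 16 h before reading.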 The method in brief:
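HCT-116 cells (4000/well) rested 5 h at 37C, then got DMSO compounds by pin tool (217-fold dilution) for 16 h at 37C, 5% CO2. After the bla read, CellTiter-Glo was added and luminescence read at 30 min, room temperature.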

Assay [14] concerns the target Cellular tumor antigen p53 (Homo sapiens) (UniProt P04637). Nature of the assay: TOX21_p53_BLA_p3_ratio: Tox21 HCT-116 p53 Agonism Beta-lactamase Assay, Ratio, Phase 3 (AID 2283596). Summed up:
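HCT116 p53-bla cells (4000/well) given compound in DMSO (217-fold dilution) after 5 h, incubated 16 h at 37C. CCF4-AM substrate 2 h at room temperature; 460/530 nm emission ratio, gain fitted against DMSO.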

Assay [15] is described as follows: TOX21_p53_BLA_p4_viability: Viability Assessment in the Tox21 HCT-116 p53 Agonism Beta-lactamase Assay, Phase 4 (AID 2283597).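 Note: hits lower the luminescence signal meaning cytotoxicity.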 Summed up:
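Luminescent ATP readout (CellTiter-Glo, 30 min, room temperature) in the same wells as the p53 bla ratio. HCT116 cells were treated for 16 h at 37C with DMSO-dissolved compounds.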

The target of assay [16] is Cellular tumor antigen p53 (Homo sapiens) (UniProt P04637). Nature of the assay: TOX21_p53_BLA_p5_ratio: Tox21 HCT-116 p53 Agonism Beta-lactamase Assay, Ratio, Phase 5 (AID 2283599). The method in brief:
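HCT-116 cells carrying a p53-inducible beta-lactamase reporter were seeded at 4000 cells/well and dosed after 5 h with compound in DMSO (217-fold dilution). After 16 h at 37C, CCF4-AM substrate was added for 2 h, and the 460/530 nm emission ratio was scored as gain-of-signal versus DMSO.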

The nature of assay [17]: TOX21_p53_BLA_p5_viability: Viability Assessment in the Tox21 HCT-116 p53 Agonism Beta-lactamase Assay, Phase 5 (AID 2283600). Summed up:
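Seeded cells (4000/well) settle 5 h before compound addition. Plates then incubate 16 h at 37C, receive FRET substrate for 2 h, and finally CellTiter-Glo, with luminescence measured after a 30 min room-temperature incubation.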

For assay [18], the target named is Cellular tumor antigen p53 (Homo sapiens) (UniProt P04637). The experiment in a line: TOX21_p53_BLA_p4_ratio: Tox21 HCT-116 p53 Agonism Beta-lactamase Assay, Ratio, Phase 4 (AID 2283601). The method in brief:
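HCT116 cells carrying an inducible beta-lactamase reporter were plated at 4000 cells/well, rested 5 h, then exposed to compounds in DMSO (217-fold dilution) for 16 h at 37C. CCF4-AM substrate was loaded 2 h at room temperature; 460/530 nm emission ratio scored gain-of-signal versus DMSO.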

Read-out in assay [19]: TIMP1, TIMP1 (gene 7076)
Nature of the assay: LTEA_HepaRG_TIMP1: Life Technologies and Expression Analysis (LTEA) Assay for TIMP1 using HepaRG (AID 2283534; active = hit-call score of the fitted dose curve at least 0.9, where 1 is the maximum; inactive = score below 0.9). Particulars: mRNA level, 48 h; actives raise or lower the signal. Summed up: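 TIMP1 induction or repression in HepaRG cells after 48 h chemical exposure (eight concentrations, highest 100 uM), assessed by normalized qRT-PCR with bidirectional fitting to DMSO controls.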

Results filed as inconclusive are left out. Where a structure was tested more than once in an assay, its records may differ in their call. Active and inactive are the calls of the source. Rule for the calls, unless noted: active = hit-call score of the fitted dose curve at least 0.9, where 1 is the maximum; inconclusive = response in the unintended direction; inactive = score below 0.9.

Chain of Cellular tumor antigen p53 (Homo sapiens) (P04637 whole entry, looked up): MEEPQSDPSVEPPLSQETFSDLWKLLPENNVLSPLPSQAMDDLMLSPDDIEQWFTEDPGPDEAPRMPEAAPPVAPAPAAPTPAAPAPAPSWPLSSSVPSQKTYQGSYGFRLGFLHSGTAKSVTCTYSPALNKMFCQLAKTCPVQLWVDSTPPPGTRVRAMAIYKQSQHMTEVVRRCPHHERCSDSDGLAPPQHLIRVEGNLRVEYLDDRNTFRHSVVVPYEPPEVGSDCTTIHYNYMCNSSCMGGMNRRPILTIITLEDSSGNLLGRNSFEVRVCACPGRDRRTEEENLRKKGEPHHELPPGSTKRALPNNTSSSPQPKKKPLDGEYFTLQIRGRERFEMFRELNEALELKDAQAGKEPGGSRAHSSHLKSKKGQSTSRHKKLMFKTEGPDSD

By AC50 is commonly meant the concentration giving half of the maximal activity seen. Regarding `CC(C)Oc1cc(-n2nc(C(C)(C)C)oc2=O)c(Cl)cc1Cl`, the AC50 was 80.9 µM (active) in [1]; 11.8 µM (active) in assay [5]; 86.3 µM (active) in [6]; 1.41 µM (active) in [7]; 76.5 µM (active) in [8]; 84.6 µM (active) in assay [10]. The concentration at half-maximal activity (AC50) in assay [15] is 27.7 µM (active); in assay [17] it was 28.5 µM (active). Also, the compound was classed as inactive in [2], in assay [3], in assay [4], in assay [9], in [11] and in assay [12]. Also, the call in [13], in [14], in assay [15], in [16] and in [18] was inactive.
Regarding `CCCCC(CC)COC(=O)c1ccccc1C(=O)OCC(CC)CCCC` (configuration not stated), the call in [1], in assay [2], in [3], in assay [4], in assay [5] and in assay [6] was inactive. For the same compound, the result in [8], in assay [9], in [10], in assay [11], in assay [12] and in assay [13] was inactive. Besides, the result in assay [14], in assay [15], in assay [16], in assay [17] and in assay [18] was inactive. Also, the concentration at half-maximal activity (AC50) in assay [7] was 9.29 µM (active).
For the compound `CCOC(=O)CC(SP(=S)(OC)OC)C(=O)OCC` (configuration not stated), the compound was called inactive in assay [1], in assay [2], in assay [3], in assay [19], in assay [4] and in [5]. The result in assay [6], in [7], in assay [8], in assay [9], in [10] and in assay [12] was inactive. The compound was classed as inactive in [13], in assay [14], in [15], in assay [16], in [17] and in assay [18]. Also, the AC50 in assay [13] is 43.3 µM (active).
For `OC(c1ccc(Cl)cc1)(c1cncnc1)c1ccccc1Cl` (configuration not stated), the half-maximal activity concentration (AC50) in assay [1] was 77 µM (active); in assay [2], 77.5 µM (active); in assay [3], 50 µM (active); in assay [5], 86.4 µM (active); in assay [6], 70.7 µM (active); in assay [7], 91.1 µM (active). Also, the AC50 in assay [8] was 74.1 µM (active); in assay [10] it was 70.1 µM (active); in assay [12], 81.5 µM (active); in assay [18] it was 63 µM (active). The outcome in assay [4], in [9], in assay [11], in assay [12], in [13] and in [14] was inactive. For the same compound, the compound was called inactive in [15], in assay [16] and in assay [17].
Regarding `CCNc1nc(Cl)nc(NC(C)C)n1`, the compound was classed as inactive in [1], in assay [2], in assay [3], in assay [19], in assay [4] and in assay [5]. In addition, the call in assay [6], in assay [8], in assay [9], in assay [10], in assay [11] and in assay [12] was inactive. Further, the result in assay [18] was inactive. The concentration at half-maximal activity (AC50) in assay [7] was 18.1 µM (active).
As for `O=C(Nc1ccccc1)Nc1ccnc(Cl)c1`, the AC50 in [1] is 81.5 µM (active); in assay [2] it was 76.1 µM (active); in assay [3], 80 µM (active); in assay [19] it was 74.9 µM (active); in assay [4], 96.7 µM (active); in assay [6] it was 74 µM (active). Moreover, the AC50 in [7] is 79.6 µM (active); in assay [8] it was 76.8 µM (active); in [9], 72.1 µM (active); in [10] it was 39.4 µM (active); in [14], 46.1 µM (active); in [18] it was 41 µM (active). In addition, the compound was classed as inactive in assay [5], in assay [12], in assay [13], in [15], in assay [16] and in assay [17].
